Composite z-score data for 27 molecules are collected here from PubChem BioAssay.

This experiment deals with Human papillomavirus type 1a protein E7 (residues 44-93). In words: small molecules binding HPV E7 44-93 – biochemical, small-molecule microarray, residues 44-93, 635 nm fluorescence, primary screen (AID 1108).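 Note: E7 fragment applied at 1 µg/mL in TBST for 1 h at 4 C; score combines spot fluorescence with its signal to noise ratio.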 The following applies: fluorescence 635 nm, higher = more signal.
Turning to `COCCOC(=O)N1C(=O)[C@@]2(c3cc(C#CC4(O)CCCCCC4)ccc31)[C@H](C(=O)N1CCCCCCC1)[C@H]1C(=O)O[C@H](c3ccccc3)[C@H](c3ccccc3)N1[C@@H]2c1ccc(O)cc1`, the composite z-score is 0.554.

The molecule `C=CCC(OC(C)=O)[C@@H]1[C@@H](N(Cc2cc3ccccc3o2)C(=O)Cc2ccc(F)cc2)c2cc(OCCCO)ccc2N1C(=O)c1ccc(-c2ccccc2)cc1` (some centres not stated) returned a composite z-score of -0.524.

Take `O=C(CS)NCCCCCNC(=O)[C@H]1C[C@H]2C(=O)N[C@@H](Cc3ccccc3)C(=O)N2[C@H]1c1ccc(O)cc1`: the composite z-score turned out to be 0.151. `CO[C@H]1COC(=O)CC=C[C@@H](C)COC(=O)[C@@H](C)NC(=O)CC=C[C@@H]1C` had a composite z-score of -0.291. With `CCC(=O)[C@]12O[C@@]3([C@@H]4C(=O)OCC[C@@H]41)N(Cc1ccccc1)C(C)=C(C(=O)OC)[C@@H](c1ccccc1)N3C2=O` the figure was -2.88. In the case of `C[C@]1(C(=O)NCCN2CCOCC2)c2ccccc2C(=O)N(Cc2ccccc2)[C@H]1c1ccc(CO)cc1`, the composite z-score was -0.474.

Regarding `CC[C@H]1C2=C3C(CC[C@H]4C(OC)OC[C@](C)([C@@H]34)N(C(=O)OC(C)(C)C)C2)C(CO)C1CO` (some centres not stated), the composite z-score was determined as 1.37.

With `O=C1c2ccccc2[C@@]2(Cc3ccccc3N(CC(F)(F)F)C2=O)[C@H](c2ccc(CO)cc2)N1C1CCCCC1`, the composite z-score worked out at 0.796. With `C=C(C(=O)CC[C@H](OC(=O)c1ccccc1-c1ccccc1C(=O)O)c1ccc(CO)o1)C(C)C` the figure was 1.24. `CC1=C([C@H](O)CCc2ccccc2)[C@H](CO)[C@@H]2C(=O)N(Cc3ccccc3)C(=O)[C@@H]2C1` returned a composite z-score of 0.0933. On to `O=C1O[C@H](c2ccccc2)[C@H](c2ccccc2)N2[C@H]1[C@@H](C(=O)NC[C@H](O)c1ccccc1)[C@]1(C(=O)Nc3ccc(C#CC4=CCCCC4)cc31)[C@H]2c1ccc(OCCO)cc1`, for which the composite z-score was determined as 0.567. Molecule `COc1cc(Cc2cc3c(c(CCc4ccccc4)n2)[Si](C(C)C)(C(C)C)OC3)cc(OC)c1OC` came in with a composite z-score of -0.0207.

In the case of `CO[C@H]1O[C@H](CO)[C@@H](OC(=O)CCc2ccccc2)[C@@H]2OC(=O)[C@H](Cc3cccc(Br)c3)C/C=C/C[C@@H](Cc3cccc(Br)c3)C(=O)O[C@@H]12`, the composite z-score stood at 0.234. As to `Cc1ccc(S[C@]2(C(=O)NCCCN(C)C)CC(=O)N(C3CCCCC3)[C@@H]2c2ccc(CO)cc2I)cc1`, the composite z-score was -1.32. `COC(=O)[C@@]1(Cc2ccccc2CN=[N+]=[N-])N=C(c2ccc(OCCCO)cc2)O[C@H]1c1ccccc1N=[N+]=[N-]`: the composite z-score stood at 1.02. For the molecule `CO[C@@H]1COC(=O)[C@H](C)NC(=O)CC=C[C@@H](C)[C@H](OC)COC(=O)[C@H](C)NC(=O)CC=C[C@H]1C`, the composite z-score amounted to 0.0508.

`COCCOC(=O)N1C(=O)[C@@]2(c3cc(C#CCNC(N)=O)ccc31)[C@H](c1ccc(OCCO)cc1)N1[C@H](c3ccccc3)[C@H](c3ccccc3)OC(=O)[C@H]1[C@@H]2C(=O)Nc1nc2ccccc2s1` registered a composite z-score of 0.376.

For `C=CC[C@@]1(C(=O)N2CCOCC2)N=C(c2ccc(OCCCO)cc2)O[C@@H]1c1ccccc1`, the composite z-score came to 0.0433. `COc1cc2c(cc1OC)CN(C(=O)[C@H]1[C@@H]3C(=O)O[C@@H](c4ccccc4)[C@@H](c4ccccc4)N3[C@@H](c3ccc(O)cc3)[C@]13C(=O)Nc1ccc(C#CC4(O)CCCCCC4)cc13)CC2`: the composite z-score is 1.4. On to `O=C/C=C/c1ccccc1Cl`, for which the composite z-score is -1.36.

As for `C=CCC(OC(C)=O)[C@@H]1[C@@H](N(Cc2cccc3ccccc23)C(=O)Cc2ccc(F)cc2)c2cc(OCCCO)ccc2N1C(=O)Cc1ccc2ccccc2c1` (some centres not stated), the composite z-score was -0.28. `CC(=O)NCCCC[C@@H]1NC(=O)[C@@H]2C[C@H](C(=O)NCCCCCNC(=O)CS)[C@H](c3ccc(O)cc3)N2C1=O`: the composite z-score amounted to 0.364. In turn, `C[N+](C)(C)CCCCNC(=O)[C@@H]1C[C@@H]2C(=O)N3CCC[C@H]3C(=O)N2[C@@H]1c1cccc(OCCO)c1` displayed a composite z-score of -0.745. Turning to `O=C(NCC(O)CO)[C@]1(Cc2ccccc2)N=C(c2ccc(OCCCO)cc2)O[C@@H]1c1ccccc1` (some centres not stated), the composite z-score was 0.679. In the case of `COC(=O)Cn1c(C(=O)N2CCCC2)cc2c1C[C@H]1CN(C(=O)c3ccccc3)[C@@](Cc3ccccc3)(C(=O)OC)[C@@H]21`, the composite z-score turned out to be 0.225. `CCOC(=O)[C@H]1C/C=C/C[C@H](C(=O)OCC)C(=O)O[C@H]2[C@@H](OC)O[C@H](CO)[C@@H](OC(=O)Nc3ccc(Br)cc3)[C@@H]2OC1=O` returned a composite z-score of 0.205. `CO[C@@H]1COC(=O)[C@@H]2CCCN2C(=O)CC=C[C@@H](C)[C@H](OC)COC(=O)[C@@H]2CCCN2C(=O)CC=C[C@H]1C`: the composite z-score is -0.699.
